Test results from the supplement of paper PMC11732987, “Enantioselective OTUD7B fragment discovery through chemoproteomics screening and high-throughput optimisation” (Communications Chemistry, 2025).

What was measured:
Assay in all cases: log2 ratio of Biotin-Ahx-Ub-VS probe labelling (fragment/DMSO); higher = less target engagement (more negative = stronger competition), active = hit call of the paper (q ≤ 0.05, log2 ratio ≤ -1)
Conditions in all cases: compound concentration: 200 uM; treatment time: 3 h
USP19 = target: T1, USP19 (UniProt O94966)
T1 sequence (whole entry): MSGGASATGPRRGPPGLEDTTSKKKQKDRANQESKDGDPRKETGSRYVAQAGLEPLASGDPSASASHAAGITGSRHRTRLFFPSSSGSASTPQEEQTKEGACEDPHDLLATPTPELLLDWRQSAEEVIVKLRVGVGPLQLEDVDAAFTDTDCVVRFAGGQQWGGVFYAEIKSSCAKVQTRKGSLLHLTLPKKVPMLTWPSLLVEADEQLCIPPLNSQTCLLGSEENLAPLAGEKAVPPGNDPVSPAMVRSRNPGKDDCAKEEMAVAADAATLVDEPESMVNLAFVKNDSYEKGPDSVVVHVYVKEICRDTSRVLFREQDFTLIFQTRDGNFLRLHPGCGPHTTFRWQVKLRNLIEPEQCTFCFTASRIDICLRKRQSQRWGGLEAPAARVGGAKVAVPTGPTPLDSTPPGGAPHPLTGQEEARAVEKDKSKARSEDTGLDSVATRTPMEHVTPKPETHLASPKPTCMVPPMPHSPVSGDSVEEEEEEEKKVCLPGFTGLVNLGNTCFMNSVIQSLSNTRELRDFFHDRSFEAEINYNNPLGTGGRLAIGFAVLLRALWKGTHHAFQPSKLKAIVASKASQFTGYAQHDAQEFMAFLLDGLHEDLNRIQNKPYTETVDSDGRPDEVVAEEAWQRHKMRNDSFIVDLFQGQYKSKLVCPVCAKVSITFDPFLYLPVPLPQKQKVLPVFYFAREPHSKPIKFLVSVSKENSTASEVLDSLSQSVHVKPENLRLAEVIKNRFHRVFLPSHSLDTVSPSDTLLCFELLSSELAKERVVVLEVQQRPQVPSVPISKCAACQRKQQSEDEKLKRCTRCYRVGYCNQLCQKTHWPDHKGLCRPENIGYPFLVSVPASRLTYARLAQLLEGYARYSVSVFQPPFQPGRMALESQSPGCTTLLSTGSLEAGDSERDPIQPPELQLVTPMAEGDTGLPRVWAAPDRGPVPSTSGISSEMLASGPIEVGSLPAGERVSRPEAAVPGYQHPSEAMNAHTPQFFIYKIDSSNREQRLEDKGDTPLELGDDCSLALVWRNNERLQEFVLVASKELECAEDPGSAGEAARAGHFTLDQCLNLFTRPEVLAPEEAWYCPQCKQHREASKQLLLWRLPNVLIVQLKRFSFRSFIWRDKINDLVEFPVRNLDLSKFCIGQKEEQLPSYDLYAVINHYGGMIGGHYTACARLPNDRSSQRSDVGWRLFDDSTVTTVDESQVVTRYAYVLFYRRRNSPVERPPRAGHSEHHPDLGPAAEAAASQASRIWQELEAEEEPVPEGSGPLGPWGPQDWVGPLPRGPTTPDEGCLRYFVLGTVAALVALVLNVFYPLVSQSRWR
How it was run: (§1)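 HEK293T lysate in Tris/CHAPS/IGEPAL buffer with protease inhibitors (495 µg per sample) was given fragment at 200 µM or vehicle for 3 h, in triplicate. It then received Biotin-Ahx-Ub-VS at 0.5 µM final for 1 h. Labelled DUBs were NeutrAvidin-enriched, digested with LysC and trypsin, and run by diaPASEF LC-MS/MS. Values are average log2 fragment/vehicle ratios by unpaired t-test on global-median-normalised Spectronaut quantities of proteins with ≥2 unique peptides.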

USP22 = target: T2, USP22 (UniProt Q9UPT9)
T2 sequence (whole entry): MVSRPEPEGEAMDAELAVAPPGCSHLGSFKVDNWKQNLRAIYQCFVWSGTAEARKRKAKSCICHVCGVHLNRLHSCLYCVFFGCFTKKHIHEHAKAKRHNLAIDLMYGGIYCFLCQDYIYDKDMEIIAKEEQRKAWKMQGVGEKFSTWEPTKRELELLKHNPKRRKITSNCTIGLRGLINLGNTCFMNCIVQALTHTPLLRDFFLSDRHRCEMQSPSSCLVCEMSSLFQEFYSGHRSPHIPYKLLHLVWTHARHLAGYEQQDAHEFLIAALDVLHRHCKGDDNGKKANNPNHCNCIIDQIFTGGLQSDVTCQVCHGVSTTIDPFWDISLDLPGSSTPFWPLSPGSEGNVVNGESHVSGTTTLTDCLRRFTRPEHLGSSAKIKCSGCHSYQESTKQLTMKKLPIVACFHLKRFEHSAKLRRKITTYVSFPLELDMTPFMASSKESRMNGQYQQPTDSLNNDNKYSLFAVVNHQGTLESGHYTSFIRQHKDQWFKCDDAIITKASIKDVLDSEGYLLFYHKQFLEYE
How it was run: as §1

USP24 = USP24 (UniProt Q9UPU5)
Chain of USP24 (Q9UPU5 whole entry): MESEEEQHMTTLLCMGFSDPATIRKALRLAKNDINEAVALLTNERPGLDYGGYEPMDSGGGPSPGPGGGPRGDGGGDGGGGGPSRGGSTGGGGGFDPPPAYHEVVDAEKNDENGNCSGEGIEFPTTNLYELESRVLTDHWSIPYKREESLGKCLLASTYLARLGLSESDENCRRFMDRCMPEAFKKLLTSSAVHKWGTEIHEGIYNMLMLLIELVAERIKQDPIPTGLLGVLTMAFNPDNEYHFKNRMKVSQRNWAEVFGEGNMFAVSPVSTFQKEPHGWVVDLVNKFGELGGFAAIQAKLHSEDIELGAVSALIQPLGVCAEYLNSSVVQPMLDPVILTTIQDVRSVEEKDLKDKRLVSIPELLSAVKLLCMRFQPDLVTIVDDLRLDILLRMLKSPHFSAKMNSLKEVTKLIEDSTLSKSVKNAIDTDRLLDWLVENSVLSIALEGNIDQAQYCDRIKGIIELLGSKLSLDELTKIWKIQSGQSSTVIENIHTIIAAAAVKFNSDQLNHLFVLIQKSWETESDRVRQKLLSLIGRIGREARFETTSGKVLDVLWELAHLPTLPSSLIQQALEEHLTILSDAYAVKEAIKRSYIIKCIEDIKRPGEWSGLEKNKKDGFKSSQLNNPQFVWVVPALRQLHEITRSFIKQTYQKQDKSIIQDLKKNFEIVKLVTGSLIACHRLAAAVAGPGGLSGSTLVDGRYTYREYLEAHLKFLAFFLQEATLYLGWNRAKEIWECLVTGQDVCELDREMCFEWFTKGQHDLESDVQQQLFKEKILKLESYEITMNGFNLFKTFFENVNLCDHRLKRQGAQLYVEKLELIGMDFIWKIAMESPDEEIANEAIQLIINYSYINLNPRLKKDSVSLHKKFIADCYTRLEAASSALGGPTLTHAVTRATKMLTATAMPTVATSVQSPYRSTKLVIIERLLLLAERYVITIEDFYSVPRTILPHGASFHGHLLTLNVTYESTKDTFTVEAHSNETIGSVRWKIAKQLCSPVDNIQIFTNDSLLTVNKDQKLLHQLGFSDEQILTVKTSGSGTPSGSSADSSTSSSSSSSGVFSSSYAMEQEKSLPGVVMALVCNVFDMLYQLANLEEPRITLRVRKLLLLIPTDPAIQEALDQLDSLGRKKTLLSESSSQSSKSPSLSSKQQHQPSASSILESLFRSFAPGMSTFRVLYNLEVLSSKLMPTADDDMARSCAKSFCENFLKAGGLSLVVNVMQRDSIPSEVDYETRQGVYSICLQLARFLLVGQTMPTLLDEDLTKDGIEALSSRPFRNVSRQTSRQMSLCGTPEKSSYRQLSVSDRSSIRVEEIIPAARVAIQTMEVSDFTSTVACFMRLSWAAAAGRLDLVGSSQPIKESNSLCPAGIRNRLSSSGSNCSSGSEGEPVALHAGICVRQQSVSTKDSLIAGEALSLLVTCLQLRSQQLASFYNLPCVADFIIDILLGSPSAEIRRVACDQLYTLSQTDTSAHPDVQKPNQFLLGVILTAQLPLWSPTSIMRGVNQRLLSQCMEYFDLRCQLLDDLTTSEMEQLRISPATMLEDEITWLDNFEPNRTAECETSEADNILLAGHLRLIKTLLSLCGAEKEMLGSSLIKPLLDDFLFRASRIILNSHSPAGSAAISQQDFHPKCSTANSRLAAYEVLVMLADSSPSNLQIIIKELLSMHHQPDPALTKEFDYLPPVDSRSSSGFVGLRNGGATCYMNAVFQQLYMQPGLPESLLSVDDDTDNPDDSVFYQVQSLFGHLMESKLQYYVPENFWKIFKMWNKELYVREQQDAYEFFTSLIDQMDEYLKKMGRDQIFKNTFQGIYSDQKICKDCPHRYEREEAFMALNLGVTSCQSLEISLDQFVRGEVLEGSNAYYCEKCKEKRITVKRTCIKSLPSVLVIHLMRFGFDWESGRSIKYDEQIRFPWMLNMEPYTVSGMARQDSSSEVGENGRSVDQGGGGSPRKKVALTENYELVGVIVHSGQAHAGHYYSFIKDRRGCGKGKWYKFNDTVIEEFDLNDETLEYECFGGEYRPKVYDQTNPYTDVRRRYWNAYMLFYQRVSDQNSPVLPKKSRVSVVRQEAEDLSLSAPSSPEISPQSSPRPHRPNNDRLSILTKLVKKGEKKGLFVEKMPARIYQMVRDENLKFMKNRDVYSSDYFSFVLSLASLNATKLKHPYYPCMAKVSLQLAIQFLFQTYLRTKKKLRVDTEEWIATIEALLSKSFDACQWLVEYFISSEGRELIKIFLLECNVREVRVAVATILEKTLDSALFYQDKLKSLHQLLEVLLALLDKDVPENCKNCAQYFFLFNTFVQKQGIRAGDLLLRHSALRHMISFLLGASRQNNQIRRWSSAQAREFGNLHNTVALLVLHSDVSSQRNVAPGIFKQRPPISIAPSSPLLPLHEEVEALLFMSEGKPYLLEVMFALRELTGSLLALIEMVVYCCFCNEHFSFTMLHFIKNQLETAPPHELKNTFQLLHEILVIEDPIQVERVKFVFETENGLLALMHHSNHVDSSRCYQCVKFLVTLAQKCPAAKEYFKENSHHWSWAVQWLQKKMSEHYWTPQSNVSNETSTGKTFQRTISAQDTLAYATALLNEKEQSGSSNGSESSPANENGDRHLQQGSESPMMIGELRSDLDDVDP
How it was run: as §1

USP25 = target: T3, USP25 (UniProt Q9UHP3)
T3 sequence (whole entry): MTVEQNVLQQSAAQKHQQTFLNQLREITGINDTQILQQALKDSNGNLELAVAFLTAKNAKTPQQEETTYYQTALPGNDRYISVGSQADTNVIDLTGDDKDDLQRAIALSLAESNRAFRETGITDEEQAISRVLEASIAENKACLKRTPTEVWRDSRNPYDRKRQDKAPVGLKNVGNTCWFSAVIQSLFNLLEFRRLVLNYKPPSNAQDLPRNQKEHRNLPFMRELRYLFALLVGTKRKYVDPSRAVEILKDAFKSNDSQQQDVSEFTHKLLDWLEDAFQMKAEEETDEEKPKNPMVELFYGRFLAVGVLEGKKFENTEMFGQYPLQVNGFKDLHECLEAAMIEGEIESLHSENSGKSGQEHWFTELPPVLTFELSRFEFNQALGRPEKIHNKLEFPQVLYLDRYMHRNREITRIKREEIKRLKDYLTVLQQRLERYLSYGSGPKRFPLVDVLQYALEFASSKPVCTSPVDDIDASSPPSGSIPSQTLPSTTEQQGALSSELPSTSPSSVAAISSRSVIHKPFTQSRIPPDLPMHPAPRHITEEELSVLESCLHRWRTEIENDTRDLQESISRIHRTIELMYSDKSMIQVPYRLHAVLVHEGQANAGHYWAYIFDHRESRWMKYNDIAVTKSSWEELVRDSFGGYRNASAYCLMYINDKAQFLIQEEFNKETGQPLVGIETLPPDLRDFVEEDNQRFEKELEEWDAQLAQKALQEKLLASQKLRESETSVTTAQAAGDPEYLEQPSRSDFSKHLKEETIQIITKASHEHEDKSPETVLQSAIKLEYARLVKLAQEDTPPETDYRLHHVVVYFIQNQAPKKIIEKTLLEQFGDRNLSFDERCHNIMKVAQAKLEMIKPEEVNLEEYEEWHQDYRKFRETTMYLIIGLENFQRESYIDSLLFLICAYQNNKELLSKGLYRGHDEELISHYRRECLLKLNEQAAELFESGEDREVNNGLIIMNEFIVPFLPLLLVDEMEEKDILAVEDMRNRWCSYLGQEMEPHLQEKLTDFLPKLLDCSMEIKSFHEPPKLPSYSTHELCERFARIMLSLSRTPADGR
How it was run: as §1

USP28 = target: T4, USP28 (UniProt Q96RU2)
T4 sequence (whole entry): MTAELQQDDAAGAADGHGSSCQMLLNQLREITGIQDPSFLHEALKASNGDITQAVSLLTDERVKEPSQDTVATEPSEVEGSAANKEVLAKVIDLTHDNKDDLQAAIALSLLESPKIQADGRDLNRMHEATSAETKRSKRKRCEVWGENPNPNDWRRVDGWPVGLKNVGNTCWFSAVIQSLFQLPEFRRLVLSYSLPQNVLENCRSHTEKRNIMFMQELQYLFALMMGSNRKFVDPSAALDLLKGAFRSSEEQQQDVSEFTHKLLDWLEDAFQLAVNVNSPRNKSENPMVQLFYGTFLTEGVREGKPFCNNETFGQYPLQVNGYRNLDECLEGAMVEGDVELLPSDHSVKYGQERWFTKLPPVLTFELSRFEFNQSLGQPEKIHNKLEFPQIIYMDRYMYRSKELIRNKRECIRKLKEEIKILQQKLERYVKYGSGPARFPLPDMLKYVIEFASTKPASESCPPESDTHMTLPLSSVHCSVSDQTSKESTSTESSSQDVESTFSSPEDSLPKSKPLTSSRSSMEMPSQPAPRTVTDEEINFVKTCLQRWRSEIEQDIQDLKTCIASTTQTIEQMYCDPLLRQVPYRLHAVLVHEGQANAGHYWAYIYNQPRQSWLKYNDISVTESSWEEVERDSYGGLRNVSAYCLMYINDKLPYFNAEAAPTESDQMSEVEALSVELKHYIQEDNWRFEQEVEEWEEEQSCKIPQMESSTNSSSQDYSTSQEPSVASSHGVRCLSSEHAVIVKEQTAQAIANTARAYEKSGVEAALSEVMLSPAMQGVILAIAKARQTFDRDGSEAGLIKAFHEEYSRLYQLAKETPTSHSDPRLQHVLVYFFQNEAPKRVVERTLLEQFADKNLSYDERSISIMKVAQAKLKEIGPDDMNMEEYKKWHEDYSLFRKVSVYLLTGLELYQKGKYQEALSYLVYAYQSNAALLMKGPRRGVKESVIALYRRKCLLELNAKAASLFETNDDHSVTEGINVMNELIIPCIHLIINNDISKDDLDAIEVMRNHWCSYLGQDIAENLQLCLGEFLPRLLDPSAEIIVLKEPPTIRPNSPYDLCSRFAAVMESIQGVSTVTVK
How it was run: as §1

Measured: log2 ratio of Biotin-Ahx-Ub-VS probe labelling

O=C(CCl)N1CCC(S(=O)(=O)c2ccc(F)cc2)CC1
inactive: USP19 -0.376 | USP22 0.191 | USP24 -0.346 | USP25 -0.444 | USP28 -0.572
